Laboratory results taken from PubChem BioAssay AID493005 (National Center for Advancing Translational Sciences (NCATS), 2010).
Screen size: about 340,000 compounds; fewer than 10 were called active. The call rests on the fitted dose curve; in most records, active means well fitted inhibition curve with a large enough effect in the main read-out, with a control signal flat (not every such curve was filed as active); inconclusive means small, poorly fitted or top-dose-only effect, or effect the other way, or a change in a side signal; inactive means no such curve, though single readings can be large or run the other way. The list is a sample of the results.

Each compound was assayed against Tumor susceptibility gene 101 protein (Homo sapiens) (UniProt Q99816) (assay: qHTS Assay for Iinhibitors of HIV-1 Budding by Blocking the Interaction of PTAP/TSG101). Conditions: Fluorescence polarization, FITC-PTAP peptide / Tsg101 binding; series mostly up to 115 µM.
Description: NIH Molecular Libraries Probe Production Network [MLPCN] NIH Chemical Genomics Center [NCGC] MLPCN Grant: 1 R03 MH087464-01A1 PI Name: Dr. Eric Freed, NCI NCGC Assay Overview: Stages of the HIV-1 replication cycle, specifically virus assembly and release, provide underexploited targets for the development of novel antiviral inhibitors. The late stages of HIV-1 replication are mediated by the Gag precursor protein, Pr55Gag. Expression of Pr55Gag is both necessary and sufficient for the production of virus-like particles from Gag-expressing cells. The Gag protein hijacks key host proteins involved in endocytic machinery of the host cell to promote endosomal processing and viral budding. The budding process requires a direct interaction between a […] (PTAP) motif in the p6 domain of Gag and the cellular endosomal sorting protein known as Tsg101. In this way, the Gag PTAP motif promotes the host cells to recruit viral particles to the plasma membrane where the new viral particles are released, effectively turning the host cells into viral factories. A fluorescence anisotropy assay has been developed to quantitatively measure the PTAP-Tsg101 interaction which can be used to screen for inhibitors of this interaction.
NCGC Assay Protocol Summary: Two uL of the Tsg101 binding domain in buffer (10 mM HEPES pH 7.5; 0.15 M NaCl, 0.01% Tween 20; 3 mM EDTA;0.1 mM TCEP) was dispensed into Greiner black MB 1536-well plates (final concentration 10 uM). Then, 23 nL of compounds or DMSO were delivered to each well using a pin tool. Finally, 2 uL of a FITC-labeled peptide containing the PTAP motif (1) in the same buffer was dispensed (50 nM final concentration) and the binding was allowed to proceed for 20 min. at r.t. Fluorescent polarization was determined using FITC excitation and polarized emission filters on a Perkin Elmer Viewlux. Keywords: Tsg101, PTAP, Gag, HIV, fluorescent polarization, MLSMR, MLPCN, NIH Roadmap, qHTS, NCGC

Tumor susceptibility gene 101 protein (Homo sapiens), sequence (Q99816 whole entry, looked up): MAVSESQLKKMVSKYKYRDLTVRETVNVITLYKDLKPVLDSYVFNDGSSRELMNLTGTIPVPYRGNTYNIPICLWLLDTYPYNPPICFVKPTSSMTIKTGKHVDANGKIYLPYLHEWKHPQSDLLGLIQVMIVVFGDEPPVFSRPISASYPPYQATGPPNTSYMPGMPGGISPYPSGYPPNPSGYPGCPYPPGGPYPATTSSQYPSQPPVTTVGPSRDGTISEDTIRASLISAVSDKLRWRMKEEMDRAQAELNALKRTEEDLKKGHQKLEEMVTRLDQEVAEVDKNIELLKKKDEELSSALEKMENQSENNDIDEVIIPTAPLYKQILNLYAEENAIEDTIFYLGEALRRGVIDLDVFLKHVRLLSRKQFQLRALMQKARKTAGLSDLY

| SMILES | outcome |
| --- | --- |
| O=[N+]([O-])c1ccc(C=Nc2ccc(Cl)cc2Cl)s1 | inactive |
| CCOC(=O)c1nnn(-c2nonc2-n2cccc2)c1CN1CCC(C(=O)OCC)CC1 | inactive |
| C=CCc1cccc2cc(C(=O)Nc3ccc(NC(C)=O)cc3)c(=O)oc12 | inactive |
| CCOC(=O)[C@@H]1[C@H]2COc3cc(OC)ccc3[C@H]2N2C(=O)N(c3ccc(F)cc3)C(=O)[C@]12C | inactive |
| O=C(Cc1ccccc1)Nc1c(Cl)ccc2nsnc12 | inactive |
| CC(=O)c1ccc(NC(=O)C2CC(=O)Nc3nc4ccccc4n32)cc1 (configuration not stated) | inactive |
| CCOc1ccc(NC(=O)C/C(C)=N/NC(=O)Cc2cccs2)cc1 | inactive |
| CN(CC(=O)NCCN1CCOCC1)S(=O)(=O)c1ccc(F)cc1 | inactive |
| C/C(=N\NC(=O)CCn1nc(C)cc1C)C(C)(C)C | inactive |
| O=C(Cc1ccc(NC(=O)C2CCCN(C(=O)CCc3ccccc3)C2)cc1)Nc1ccc(C(=O)N2CCOCC2)cc1 (configuration not stated) | inactive |
| COc1ccc(-c2nc3c(s2)CCc2onc(-c4ccc(OC)cc4)c2-3)cc1 | inactive |
| CC(=O)Nc1ccc(S(=O)(=O)N(CCc2ccccc2)CC(=O)N/N=C/c2ccc(C(=O)O)cc2)cc1 | inactive |
| COc1cc(Cl)ccc1OCc1cc(C(=O)N(C)CCc2c(C)n[nH]c2C)no1 | inactive |
| CC(C)C[C@H](NC(=O)C1CC(=O)N(c2ccc3c(c2)OCCO3)C1)C(=O)NC1CCCC1 (some centres not stated) | inactive |
| COc1ccc(Cl)cc1NC(=O)CN(C)C(=O)CCCc1c[nH]c2ccccc12 | inactive |
| CC(C)CC(CC(C)C)=NNC(=O)c1ccc(CSc2nncn2C)cc1 | inactive |
| O=C(c1cc(-c2ccco2)nc2ccccc12)N(Cc1nnc(-c2ccc(Cl)cc2)o1)C1CC1 | inactive |
| CN(CC(=O)Nc1ccc(Cl)c(C(F)(F)F)c1)C(=O)CCC(=O)c1ccccc1 | inactive |
| Cn1ncc(N2CCN(S(=O)(=O)c3ccc(Br)cc3)CC2)c(Cl)c1=O | inactive |
| CC(C)OP(=O)(OC(C)C)C(Nc1ccccc1)c1cccc([N+](=O)[O-])c1 (configuration not stated) | inactive |
| CC(=O)N(c1ccc2oc(=O)sc2c1)S(=O)(=O)c1ccc(C)cc1 | inactive |
| Clc1ccc(C[n+]2cc(-c3ccc(Cl)cc3)n3c2CCC3)cc1 | inactive |
| COC(=O)[C@@H]1C[C@@]2(O)[C@@H](O)[C@@H](O)[C@@H](O)C[C@H]2N1Cc1ccc(C)s1 | inactive |
| COc1ccccc1NS(=O)(=O)c1ccc(C)c(C(=O)NNC(=O)c2csc(N3CCOCC3)n2)c1 | inactive |
| CC(=O)OC1CCC2C3CCC4=C(CC(F)C(=O)C4)C3CCC12C (configuration not stated) | inactive |
| Cc1ccc(S(=O)(=O)N2CCCC2C(=O)NCc2ccco2)cc1 (configuration not stated) | inactive |

| SMILES | outcome |
| --- | --- |
| CS(=O)(=O)N1CCCC(C(=O)N2CCOCC2)C1 (configuration not stated) | inactive |
| CCCN1C(=O)C(NC(C)=O)c2cc(OC)ccc21 (configuration not stated) | inactive |
| O=C(NC1CCCC1)C(c1ccc(N2CCOCC2)cc1)N(C(=O)c1ccco1)c1ccccc1F (configuration not stated) | inactive |
| O=C(Nc1ccccc1-c1nnn(CC(=O)N2CCCc3ccccc32)n1)c1cccc(Cl)c1 | inactive |
| CC(C)C(O)C1CCN(Cc2nc(Cc3ccccc3Cl)no2)CC1 (configuration not stated) | inactive |
| O=C(Nc1ccc2c(c1)nc1n2CCCCC1)c1cc(S(=O)(=O)N2CCOCC2)ccc1Cl | inactive |
| C=CCn1c(COc2ccc(F)cc2)nnc1SCC(=O)Nc1cccc(S(N)(=O)=O)c1 | inactive |
| CCc1c(O)nc(SCC(=O)Nc2ccccc2)n(C(C)CC)c1=O (configuration not stated) | inactive |
| COc1cc(OC)cc(C(=O)NNC(=O)Cc2cccs2)c1 | inactive |
| Cc1cc(C)cc(-c2nnc(SCC(=O)NC3CC3)o2)c1 | inactive |
| CCc1cccc(C)c1NC(=S)N(CCCN1CCN(C)CC1)Cc1cccs1 | inactive |
| COc1cccc(NC(=O)Cn2c3ccc(F)cc3c3nc4n(c(=O)c32)CCS4)c1 | inactive |
| O=S(=O)(NN=C1CCCCCCC1)c1ccc(Br)cc1 | inactive |
| Cn1c2ccccc2n2c(=O)c(=O)n(CC(=O)c3ccc(F)cc3)nc12 | inactive |
| CCOc1ccc(NC(=O)COc2ccc(C(=O)N3CCC(C(N)=O)CC3)cc2OC)cc1 | inactive |
| CC(NS(=O)(=O)c1ccccc1)c1n[nH]c(=S)n1-c1ccccc1 (configuration not stated) | inactive |
| O=C(O)C1CCCCC1C(=O)N1CCN(S(=O)(=O)c2ccc(F)cc2)CC1 (configuration not stated) | inactive |
| COc1ccc(OCc2n[nH]c(=S)n2N)cc1 | inactive |
| Cc1ccccc1-n1cc(CNC(=O)CC2C(=O)NCCN2C/C=C/c2ccccc2)cn1 (configuration not stated) | inactive |
| CN1CCCN(C(=O)C2CCCCC2)CC1 | inactive |
| CCc1nc(SCC(=O)Nc2ccccc2OC)n[nH]1 | inactive |
| CC(=O)N(CN1C(=O)C2CC=CCC2C1=O)c1cccc(Cl)c1 (configuration not stated) | inactive |
| O=C(O)CCN(Cc1ccccc1)S(=O)(=O)c1c(Cl)cccc1Cl | inactive |
| CSc1nc2nc(-c3cccc(C(F)(F)F)c3)ccn2n1 | inactive |
| CC(=O)n1cc([C@@H]2C=C(C(=O)N3CCN(Cc4ccc5c(c4)OCO5)CC3)O[C@H](OCc3ccc(CO)cc3)C2)c2ccccc21 | inactive |
| CC(=O)N1CCOc2ccc(S(=O)(=O)N3CCC(C(=O)Nc4ccccc4F)CC3)cc21 | inactive |

| SMILES | outcome |
| --- | --- |
| COc1ccc(Cl)cc1NS(=O)(=O)c1cccc(C(=O)NCC2CCCO2)c1 (configuration not stated) | inactive |
| CC1=C2C(=O)OC(c3ccoc3)C2(C)CCC1 (configuration not stated) | inactive |
| C/C(=N\N1CCN(Cc2ccc(C)cc2)CC1)c1ccco1 | inactive |
| O=C1CCC(=O)N1CCOP1(=O)COc2ccccc2OC1 | inactive |
| O=C1c2ccccc2NC(c2ccccc2O)N1NS(=O)(=O)c1ccccc1 (configuration not stated) | inactive |
| COc1cccc(C(=O)Nc2cc3c(cc2Br)OCCCO3)c1 | inactive |
| COc1ccccc1C(=O)Nc1ccnn1C1CCN(C(=O)C(C)(C)C)CC1 | inactive |
| O=C(CCSc1ccccc1)NCCSc1ccccn1 | inactive |
| CCCCC(=O)NC(c1ccc(OC)c(OC)c1)c1ccc2cccnc2c1O (configuration not stated) | inactive |
| CN(C)CCNC(=O)c1ccc(Cl)c2cc3ccccc3nc12 | inactive |
| CCCCN(C(=O)CSCC(=O)Nc1ccc(OC)cc1)c1c(N)n(CCC)c(=O)[nH]c1=O | inactive |
| C=CCN1C(=O)C(Cc2ccc(OCC)cc2)SC1=Nc1ccc(C(=O)O)cc1 (configuration not stated) | inactive |
| O=C(O)CN(Cc1ccco1)S(=O)(=O)c1ccc(F)cc1 | inactive |
| CCN(CC)S(=O)(=O)c1cccc(NC(=O)c2ccc(S(=O)(=O)N3CCCC3)cc2)c1 | inactive |
| CC(NCCO)C(=O)C12CC3CC(CC(C3)C1)C2 (configuration not stated) | inactive |
| COCCNC(=O)C(OC(=O)c1cccs1)c1ccc(F)cc1 (configuration not stated) | inactive |
| O=C1NC(Nc2nc3ccccc3s2)(C(F)(F)F)C(=O)N1C1CCCCC1 (configuration not stated) | inactive |
| COC(=O)c1cc(NC(=O)CC2C(=O)NCCN2C(=O)c2ccc(F)cc2)cc(C(=O)OC)c1 (configuration not stated) | inactive |
| Cc1occc(=O)c1OCc1c(Cl)cccc1Cl | inactive |
| CCCCc1ccc(NS(=O)(=O)c2cccc(C(=O)N3CCCN(C)CC3)c2)cc1 | inactive |
| CCC(=O)N1c2ccc(S(=O)(=O)NCc3ccco3)cc2CC1C (configuration not stated) | inactive |
| Cc1nnc(SCCCCSc2nnc(C)c(=O)[nH]2)[nH]c1=O | inactive |
| CCOC(=O)c1cccc(NC(=O)CCc2nnc3ccc(N4CCOCC4)nn23)c1 | inactive |
| CCCC[C@H]1COCCS(=O)(=O)N1Cc1cccc(Cl)c1 | inactive |
| C/C=C/c1ccc(OCC(=O)NNC(=O)CN(C)S(=O)(=O)c2ccc(C)cc2)c(OC)c1 | inactive |
| CC(C)(C)c1cc(NC(=O)NN2CCOCC2)nn1-c1c(Cl)cc(Cl)cc1Cl | inactive |

| SMILES | outcome |
| --- | --- |
| COc1ccc(OC)c(C(O)c2nc3ccccc3n2C)c1 (configuration not stated) | inactive |
| NC(=O)C1(N2CCCC2)CCN(Cc2ccccc2)CC1 | inactive |
| CCOC(=O)C1CN(S(=O)(=O)c2ccc(F)cc2)C1 | inactive |
| CC(C)(C)n1cnnc1Sc1ccc([N+](=O)[O-])cn1 | inactive |
| O=C(COC(=O)/C=C/c1cccc(Cl)c1)NCc1cccs1 | inactive |
| Cc1onc(-c2c(F)cccc2Cl)c1C(=O)Nc1cccc(S(=O)(=O)N2CCCCC2)c1 | inactive |
| CSc1sc(C(=O)NC(=O)NCc2cccnc2)c(C)c1-c1ccon1 | inactive |
| Cc1nn(-c2ccccc2)c2c1C(c1cccc([N+](=O)[O-])c1)N(c1ccccc1)C(=O)N2 (configuration not stated) | inactive |
| CC1(C)C2CCC13CS(=O)(=O)NC3C2 (configuration not stated) | inactive |
| Cc1nc(Nc2ccccc2C)c2cnn(C)c2n1 | inactive |
| O=C1N[C@@H](Cc2ccccc2)C(=O)N2[C@@H]3N(S(=O)(=O)c4ccc(F)cc4)c4ccccc4[C@]3(Br)C[C@@H]12 | inactive |
| CCC1=C(OC(=O)N(CC)CC)N2C(=O)OC(=NCC3CC3)[C@]2(C)[C@H]2C1=CC[C@H]1C(=O)N(CC(=O)OC)C(=O)[C@H]12 | inactive |
| CC(C)N1CCc2c(sc(NC(=O)Cc3ccccc3)c2C#N)C1 | inactive |
| C#CCCCc1nc2ccccc2c(=O)n1N | inactive |
| CCCCN1CC(CO)Oc2cccc(F)c2S1(=O)=O (configuration not stated) | inactive |
| CCCc1nc(SCC(=O)Nc2ccccc2OC)c2c(=O)n(C)c(=O)n(C)c2n1 | inactive |
| CC(=O)Nc1cccc(NC(=O)CSc2nccn2Cc2ccc(F)cc2)c1 | inactive |
| N#Cc1cccc(OC(=O)c2ccc3c(=O)n4c(nc3c2)CCC4)c1 | inactive |
| CSc1ccccc1NC(=O)CN(C)CC(=O)Nc1cccc(Br)c1 | inactive |
| CN(C)/C(=N\OC(=O)c1ccccc1)c1nonc1N | inactive |
| CCOc1ccc(NC(=O)[C@H](C)NC(=O)C2CC(=O)N(c3ccc(OC)cc3)C2)cc1 (some centres not stated) | inactive |
| COc1cc(C2NC(=O)NC(c3ccccc3)=C2C(C)=O)c(Br)cc1OCC(N)=O (configuration not stated) | inactive |
| Cc1ccc(C(NC(=O)N2CCCC2)C(Cl)(Cl)Cl)cc1F (configuration not stated) | inactive |
| CCn1c(CC(=O)Nc2ccccc2C)nnc1SCC(=O)NC1=NCCS1 | inactive |
